Results taken from PubChem BioAssay (NCI).
Compounds without any hit were thinned out: in the full panel of roughly 83,000, 20% have a hit.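 In brief: 96-well plates, 48 h treatment, single concentration, percent growth endpoint.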 A number with no mark means an inactive call. How the source made its calls: active means growth percent below 10; inactive means the rest.

These molecules were tested on HCT-15 colon (assay: NCI-60 one-dose screen, 48 h (100 = growth as untreated, 0 = no growth, -100 = all killed)). Conditions: 10 µM unless noted.

Compound | growth [%]
ON1CCCC1 | 101
CC(=O)c1cccc(NS(=O)(=O)c2ccc(C)cc2)c1 | 43.2
CC(=O)NC(CCc1ccc(Cl)c(Cl)c1)c1cccc(O)c(=O)c1 (stereo not given) | 29.9
O=S(=O)(OCCOS(=O)(=O)c1ccccc1)c1ccccc1 | 91.9
Cc1cccc2ccccc12 | 92.9
O=C(OC1CCCC1)c1ccccc1Cl | 111
N#CCCN1C(=O)CCC1C(=O)O (stereo not given) | 97.8
CCOC(=O)C(CCC#N)(CCC#N)C(=O)OCC | 98.7
Cc1ccc(OC(=O)c2ccccc2)cc1 | 118
O=C1NC(=O)C(c2ccccc2)O1 (stereo not given) | 107
O=C(CCl)Oc1ccc([N+](=O)[O-])cc1 | 110
CCCCNC(=O)c1ccc(OCC)cc1 | 105
CC(CCC#N)(CCC#N)C(=O)c1ccccc1 | 100
O=[N+]([O-])c1c(Cl)ncnc1Cl | 100
Cc1ccc(S(=O)(=O)CCCl)cc1 | 90.9
Cc1ccc(NC(=O)c2ccccc2Cl)cc1 | 95.3

What follows are molecules tested on HT29 colon in the same assay as above. Conditions: 10 µM unless noted.

Compound | growth [%]
CC(CO)(CO)C(=O)O | 102
O=C(O)Cc1cccc2ccccc12 | 105
O=c1[nH]c(=O)c2cc(Cl)cc(Cl)c2[nH]1 | 106
C=CCC(OC(C)=O)c1ccc(OC)c(OC)c1 (stereo not given) | 107
C=CCC(OC(C)=O)c1ccc(C(C)C)cc1 (stereo not given) | 92.5
COC(=O)Cc1cc(COC(C)=O)ccc1C | 96.6
CCCCCCCCCCCCCCCCCC(=O)NCCNC(=O)CCCCCCCCCCCCCCCCC | 49.1
CC(=O)c1cccc(N(C)S(=O)(=O)c2ccc(C)cc2)c1 | 72.1
N#CC1(O)CCCCC1 | 104
CC(=O)OC(C)c1cccc(C#N)c1 (stereo not given) | 104
CCN(C(C)=O)c1ccc([N+](=O)[O-])cc1 | 104
CC(C)=CCC[C@@H](C)[C@H]1CC[C@@]2(C)C3=C(CC[C@]12C)[C@@]1(C)CC[C@H](O)C(C)(C)[C@@H]1CC3 | 90.1
CCOc1ccc(C(=O)NCC(C)C)cc1 | 106
CCOC(=O)C(C#N)=C1CCN(C)CC1 | 113
CCOC(C=O)OCC | 99.7
Cc1nc(O)cc(=O)[nH]1 | 108
COC1OC(C(O)C(O)CO)C(O)C(O)C1O (stereo not given) | 100
O=C(Nc1ccccc1)c1ccco1 | 100
NC(=O)OCCO | 99

Compound | growth [%]
CC(=O)c1ccc(C)cc1 | 111
O=C(CC(CC(=O)c1ccccc1)c1ccccn1)c1ccccc1 | 95.5
ON1CCCC1 | 95.3
CC(=O)c1cccc(NS(=O)(=O)c2ccc(C)cc2)c1 | 30.2
CC(=O)NC(CCc1ccc(Cl)c(Cl)c1)c1cccc(O)c(=O)c1 (stereo not given) | 27.6
O=S(=O)(OCCOS(=O)(=O)c1ccccc1)c1ccccc1 | 92.2
Cc1cccc2ccccc12 | 95.8
O=C(OC1CCCC1)c1ccccc1Cl | 105
N#CCCN1C(=O)CCC1C(=O)O (stereo not given) | 89.8
CCOC(=O)C(CCC#N)(CCC#N)C(=O)OCC | 111
Cc1ccc(OC(=O)c2ccccc2)cc1 | 95.3
O=C1NC(=O)C(c2ccccc2)O1 (stereo not given) | 105
O=C(CCl)Oc1ccc([N+](=O)[O-])cc1 | 119
CCCCNC(=O)c1ccc(OCC)cc1 | 107
CC(CCC#N)(CCC#N)C(=O)c1ccccc1 | 103
O=[N+]([O-])c1c(Cl)ncnc1Cl | 107
Cc1ccc(S(=O)(=O)CCCl)cc1 | 110
Cc1ccc(NC(=O)c2ccccc2Cl)cc1 | 107

Each molecule was assayed on SNB-75 CNS in the same assay as above. Conditions: 10 µM unless noted.

Compound | growth [%]
CC(CO)(CO)C(=O)O | 97.4
O=C(O)Cc1cccc2ccccc12 | 82.2
O=c1[nH]c(=O)c2cc(Cl)cc(Cl)c2[nH]1 | 68.2
C=CCC(OC(C)=O)c1ccc(OC)c(OC)c1 (stereo not given) | 98.8
C=CCC(OC(C)=O)c1ccc(C(C)C)cc1 (stereo not given) | 102
COC(=O)Cc1cc(COC(C)=O)ccc1C | 97.8
CCCCCCCCCCCCCCCCCC(=O)NCCNC(=O)CCCCCCCCCCCCCCCCC | 82.8
CC(=O)c1cccc(N(C)S(=O)(=O)c2ccc(C)cc2)c1 | 81.6
N#CC1(O)CCCCC1 | 49.2
CC(=O)OC(C)c1cccc(C#N)c1 (stereo not given) | 89.7
CCN(C(C)=O)c1ccc([N+](=O)[O-])cc1 | 108
CC(C)=CCC[C@@H](C)[C@H]1CC[C@@]2(C)C3=C(CC[C@]12C)[C@@]1(C)CC[C@H](O)C(C)(C)[C@@H]1CC3 | 92.7
CCOc1ccc(C(=O)NCC(C)C)cc1 | 81.8
CCOC(=O)C(C#N)=C1CCN(C)CC1 | 102
CCOC(C=O)OCC | 98.5
Cc1nc(O)cc(=O)[nH]1 | 97.1
COC1OC(C(O)C(O)CO)C(O)C(O)C1O (stereo not given) | 95.6
O=C(Nc1ccccc1)c1ccco1 | 87
NC(=O)OCCO | 110

Compound | growth [%]
CC(=O)c1ccc(C)cc1 | 90.1
O=C(CC(CC(=O)c1ccccc1)c1ccccn1)c1ccccc1 | 92.6
ON1CCCC1 | 83.2
CC(=O)c1cccc(NS(=O)(=O)c2ccc(C)cc2)c1 | 61.9
CC(=O)NC(CCc1ccc(Cl)c(Cl)c1)c1cccc(O)c(=O)c1 (stereo not given) | 18.7
O=S(=O)(OCCOS(=O)(=O)c1ccccc1)c1ccccc1 | 93.6
Cc1cccc2ccccc12 | 86.8
O=C(OC1CCCC1)c1ccccc1Cl | 90.3
N#CCCN1C(=O)CCC1C(=O)O (stereo not given) | 103
CCOC(=O)C(CCC#N)(CCC#N)C(=O)OCC | 80.9
Cc1ccc(OC(=O)c2ccccc2)cc1 | 108
O=C1NC(=O)C(c2ccccc2)O1 (stereo not given) | 93.2
O=C(CCl)Oc1ccc([N+](=O)[O-])cc1 | 91.2
CCCCNC(=O)c1ccc(OCC)cc1 | 102
CC(CCC#N)(CCC#N)C(=O)c1ccccc1 | 96.7
O=[N+]([O-])c1c(Cl)ncnc1Cl | 87.7
Cc1ccc(S(=O)(=O)CCCl)cc1 | 94.7
Cc1ccc(NC(=O)c2ccccc2Cl)cc1 | 95.3
